From PubChem BioAssay AID2291 (The Scripps Research Institute Molecular Screening Center, 2010) come the findings set out here.

Usually inhibition stands for the relative decrease from the control value, in per cent.

The campaign covered roughly 16,000 compounds. About 75 (0.5%) were called active. Only a selection was taken, and actives are over-represented in it overall. A number with no mark means an inactive call. Cut-off read from the data, not from the text of the source: active = inhibition above about 30%; inactive = the rest.

The target in the experiment is Protein phosphatase methylesterase 1 (Homo sapiens) (UniProt Q9Y570). Nature of the experiment: inhibitors of human PME-1 in Maybridge library (AID 2291). The note with it: recombinant PME-1, FP-Rh probe fluorescence polarization; at 9 µM; active compounds read high.
Sequence of Protein phosphatase methylesterase 1 (Homo sapiens) (Q9Y570 whole entry, looked up): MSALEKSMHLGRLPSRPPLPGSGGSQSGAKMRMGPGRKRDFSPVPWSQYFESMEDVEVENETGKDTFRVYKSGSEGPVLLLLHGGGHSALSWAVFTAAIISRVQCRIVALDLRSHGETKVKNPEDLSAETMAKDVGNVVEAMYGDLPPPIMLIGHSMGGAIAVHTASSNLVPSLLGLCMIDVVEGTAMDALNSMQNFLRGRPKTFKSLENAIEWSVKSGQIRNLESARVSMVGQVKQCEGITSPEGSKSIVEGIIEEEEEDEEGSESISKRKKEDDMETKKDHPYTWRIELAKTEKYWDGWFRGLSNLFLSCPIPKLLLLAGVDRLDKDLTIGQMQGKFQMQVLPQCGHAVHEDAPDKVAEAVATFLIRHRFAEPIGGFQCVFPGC
Take `COc1ccc(COCC(O)CN2CCC(C(N)=O)CC2)cc1` (stereo unspecified): the inhibition is 1.38%. On to `C/C(=N\NC(N)=S)c1cc2cc(Cl)ccc2o1`, for which the inhibition was -1.43%. With `O=C(CNC(=O)c1ccccc1F)c1ccc(Br)cc1`, the inhibition was -7.48%. In the case of `Cc1nc(C(F)(F)F)ccc1C(=O)NC1CCCc2ccccc21` (stereo unspecified) it was 1.46%; in that of `O=S(=O)(c1ccccc1)c1cc(C(F)(F)F)cc(C(F)(F)F)c1`, -0.142%; in that of `CC1(C)C=Cc2cc(-c3noc(-c4ccccc4)n3)ccc2O1`, -23.5%.

`CC(=O)OC1=CCC2C3CC[C@@]4(C)CC(OC(C)=O)CCC4(C)C3C(OC(C)=O)CC12C` (stereo partly specified): the inhibition was -6.54%. Then `Cc1cc2c(cn1)C(=O)c1ccccc1-2`, with 4.96%. In the case of `Cc1nc2ccccn2c1C(=O)N/N=C/c1cn(-c2ccccc2)nc1-c1cccs1`, the inhibition is 1.07%. Then `NC(=NC(=O)CCn1c(=O)oc2ccccc21)c1cc(Cl)cc(Cl)c1`, with -1.92%. With `Nc1nc(C23CC4CC(CC(C4)C2)C3)cs1`, the inhibition is 8.45%. In the case of `COC(=O)c1sc(SC)c(-c2ccn[nH]2)c1C`, the inhibition is 2.07%. `CC1=CC(=O)C(CCC2=CC(=O)C(C)=CC2=O)=CC1=O`: the inhibition was -5.46%. Then `CCOC(=O)NC(=O)/C(=C/NCc1cccs1)C(=O)OCC`, with 0.233%; and `Fc1cccc(Cl)c1CN1CCN(c2ncnc3scc(-c4cccs4)c23)CC1`, with -3.44%. As for `OC(COc1ccc(Cl)c(Cl)c1)CN1CCC(Nc2nccc(C(F)(F)F)n2)CC1` (stereo unspecified), the inhibition was -0.258%. Regarding `CN(Cc1nnc(-c2ccc3ccccc3c2)o1)c1nnc(C(F)(F)F)s1`, the inhibition is 3.28%. Then `CSc1ccc(C(F)(F)F)cc1C(=O)/C=C/N(C)C`, with -0.344%; and `Cn1c(CN2C(=O)CSc3ccc(C(F)(F)F)cc32)nnc1SCC(=O)c1ccccc1`, with 5.25%. `COC(=O)c1cc(OC)c(OC)cc1NC(=O)CSc1ccc(Cl)cc1`: the inhibition is 5.14%. As to `O=C(Cc1cccc2ccccc12)NNC(=O)Nc1ccc(Cl)cc1`, the inhibition was -12.8%.

Turning to `O=C(Nc1cc2ccccc2s1)N1CCN(Cc2c(F)cccc2Cl)CC1`, the inhibition was 0.279%. With `O=C(O)CCc1cccnc1`, the inhibition was 5.03%. In the case of `COc1ccc(/C=C(\NC(=O)c2ccccc2)C(=O)N/N=C/c2ccc3c(c2)OCO3)cc1`, the inhibition was -5.56%. As to `CSc1ccc(C(F)(F)F)cc1NC(=S)Nc1ccccc1`, the inhibition was 0.0132%. In the case of `N#Cc1nccnc1N1CCN(c2ccccc2)CC1`, the inhibition was 1.69%. Turning to `COC(=O)c1ccccc1-c1c2ccc(=O)cc-2oc2cc(O)ccc12`, the inhibition is 61.2% (active). In the case of `O=C(O)c1cnc(NCc2ccccc2)s1`, the inhibition was -5.43%.

On to `C/C(=N\NC(N)=S)c1csc(-c2ccccc2)n1`, for which the inhibition was 4.41%. Then `Cc1c(NC(=O)c2cccnc2)c(=O)n(-c2ccccc2)n1C`, with 2.93%; and `NC(=O)c1c(C(F)(F)F)cc(C(F)(F)F)cc1C(F)(F)F`, with -0.0338%; and `O=C(O)c1onc2ccccc12`, with -2.58%. Consider `OC(c1ccncc1)c1c[nH]c2ccccc12` (stereo unspecified), for which the inhibition is -0.868%. With `Cn1c(=O)c(C#N)cn(-c2ccccc2)c1=O`, the inhibition is 2.81%. As to `Cc1cc2nsnc2cc1Cl`, the inhibition was 0.257%.

In the case of `Cc1cccc(Cl)c1NC(=S)NCCNC(=O)OC(C)(C)C`, the inhibition was -2.72%. With `CCCCC#Cc1cncc(C(=O)NNC(=O)Nc2ccc(Cl)cc2)c1`, the inhibition is 2.26%.

On to `Cc1nc(C)c(-c2ccnc(-c3ccc(Cl)cc3)n2)s1`, for which the inhibition was 4.12%. For `O=C(O)/C=C/C(=O)Nc1ccc(NC(=O)c2ccccc2O)cc1`, the inhibition was -5.93%. In the case of `CCOC(=O)/C(C#N)=C/N=C(N/N=C/c1cccs1)SC` it was -1.55%; in that of `CSC(=Nc1ccccc1C(F)(F)F)N1CCCC1`, -2.33%; in that of `Cc1nc2cc3c(cc2s1)OCO3`, -0.92%. On to `NC(=O)c1cccc2c1OCCO2`, for which the inhibition is 6.89%. As to `O=C(/C(=N\N=C\c1ccc2c(c1)OCO2)c1ccccc1)c1ccccc1`, the inhibition is 4.75%. As to `CCOC(=O)c1c(-c2ccco2)csc1NC(=O)Nc1ccc(Cl)cc1`, the inhibition is -41.9%. In the case of `OC(COc1ccc(F)cc1)(c1ccccc1)c1ccccc1` it was 2.52%; in that of `COc1ccccc1C1CCN(c2ccc([N+](=O)[O-])cn2)CC1`, 3.68%; in that of `Fc1ccc(COc2ccc(-c3nnco3)cc2)cc1`, 4.75%.

For `CN(C)/C=C1/C(=O)NN=C1CSc1ccc(Cl)cc1`, the inhibition was 4.88%. Regarding `CCOC(=O)c1c(N/N=C\c2ccccc2O)n[nH]c1C`, the inhibition is 7.03%. With `O=C1CSC(=S)N1c1ccc(N2CCCCCC2)c(N2C(=O)CSC2=S)c1`, the inhibition is -4.27%. Regarding `CS(=O)(=NC(=O)c1cc2ccccc2o1)c1ccc(Cl)cc1` (stereo unspecified), the inhibition is 4.96%. As for `COCn1nnc2ccccc21`, the inhibition is 0.294%. Consider `CCCCOC(=O)c1ccc(-c2ccccn2)s1`, for which the inhibition is 5.14%. Then `O=C1C(Cl)=C(Oc2cc(Cl)c(Cl)cc2Cl)C(=O)c2ccccc21`, with 33.4% (active); and `S=C(SCc1ncon1)N1CCSCC1`, with -2.3%; and `O=C(Nc1ccccc1-c1ccccc1)c1cccs1`, with -1.11%. In the case of `N#CCSc1ccc2ccccc2c1` it was 3.36%.

For `CCOC(=O)C(NC(=O)Nc1ccccc1)(Nc1ccccc1OC)C(F)(F)F` (stereo unspecified), the inhibition was -0.9%. In the case of `N#Cc1c(C(F)(F)F)cc(-c2cccs2)nc1N1CCCCC1`, the inhibition is -3.16%. `O=S(=O)(CCN1CCC(C(F)(F)F)CC1)c1ccccc1`: the inhibition was 5.79%.

Take `OCCNc1nc2ccccc2[nH]1`: the inhibition was -2.41%.

For the compound `Cc1cc2nc(C)c(C)nc2cc1C`, the inhibition is -1.82%. In the case of `CC1=NOC(=O)/C1=C\c1ccccc1` it was 3.58%.

Turning to `COc1ccc(-c2csc(-c3cc(C)on3)n2)cc1`, the inhibition is 9.36%. Then `Cc1nnc(Sc2ccc([N+](=O)[O-])c(Sc3nnc(C)s3)n2)s1`, with 5.33%; and `CCCCCCCCCCCCCC#CC(O)C(N)CO` (stereo unspecified), with -4.1%. As for `CC1=C(C(=O)O)N2C(=O)[C@H](NC(=O)[C@@H](N)c3ccccc3)C2SC1` (stereo partly specified), the inhibition is 0.953%.

`CCOC(=O)C(=CNc1cc(C(F)(F)F)ccc1NCc1ccccc1)C(=O)OCC`: the inhibition is 1.63%.

On to `NNC(=O)c1ccc(Cl)cc1Cl`, for which the inhibition was 15.5%. Then `Cc1c(-c2cnc(NC(=O)c3ccccc3)s2)sc2ccc(Cl)cc12`, with -9.03%; and `COc1ccc(CCNCC(O)Cn2ccc3ccccc32)cc1OC` (stereo unspecified), with -0.35%. Then `CCOC(=O)Cc1csc(NC(NC(=O)OCC)(C(F)(F)F)C(F)(F)F)n1`, with 4.35%; and `Cc1ccc2oc(-c3cccs3)nc2c1`, with 2.37%; and `Nc1ccccc1SCc1cc([N+](=O)[O-])cc2c1OCOC2`, with 5.44%. `Oc1ccccc1C=Nc1ccc(F)cc1`: the inhibition was -4.6%. Regarding `CCOC(=O)c1c(C)nn(-c2ncccc2NC(=O)Nc2cccc(Cl)c2Cl)c1C`, the inhibition was 37.4% (active). For `CC1(NC(=O)OCc2ccccc2)CC1NC(=O)OCc1ccccc1` (stereo unspecified), the inhibition is -1.61%.

With `O/N=C/c1sccc1Oc1ccccc1`, the inhibition is 5.19%. In the case of `Cn1/c(=N\N=C2CCCCC2)sc2ccccc21` it was 24.3%. In the case of `O=C(c1cc(-c2cccs2)on1)N1CCCCC1`, the inhibition is -4.77%. In the case of `CN1CCCCC(C2=C(Cl)C(=O)CCC2)C1=O` (stereo unspecified) it was 3.98%; in that of `O=c1[nH]/c(=C/c2ccc(OC(F)(F)F)cc2)c(=O)[nH]/c1=C/c1ccc(OC(F)(F)F)cc1`, -0.938%; in that of `OC(CN1CCN(c2ccc(C(F)(F)F)cn2)CC1)c1ccc2c(c1)OCCO2` (stereo unspecified), -3.57%. In the case of `N#Cc1c(-c2cccs2)oc(-n2cccc2)c1-c1cc(Br)cs1` it was -56.1%. For the compound `NC(=O)c1ccc(-c2csnn2)cc1`, the inhibition was 4.57%. Consider `CCOC(=O)C(O)(NC(=O)Nc1ccccc1)C(F)(F)F` (stereo unspecified), for which the inhibition was 6.03%. Then `CC(C)(C)c1cc(C(=O)N/N=C/c2ccc([N+](=O)[O-])s2)n[nH]1`, with 4.23%; and `CCCC1NC(=O)NC(C)=C1C(=O)OCC` (stereo unspecified), with -4.5%; and `FC(F)(F)c1ccc(Cl)c(NC(=S)NN=C2CCCCCC2)c1`, with 0.88%.

For the compound `Clc1ccc(-c2csc(-c3cnccn3)n2)s1`, the inhibition is -1.61%. Turning to `CCOC(=O)c1cc(C)nc(Sc2ccccc2NC(=O)Nc2ccc(Cl)cc2)c1C#N`, the inhibition is 25.2%. Then `CSc1nc2c(c(/C=C/c3ccccc3)c1C#N)CCC2`, with 0.0789%; and `CC(=O)N1C=CC(c2c[nH]c3ccccc23)C=C1`, with -3.18%; and `NC(=S)N/N=C\Cc1nnnn1-c1ccc(Cl)cc1`, with 1.94%. Then `Cc1ccc(/C=c2\sc3nc4ccccc4n3c2=O)o1`, with 7.34%. For `O=C(NNc1ccccc1C(F)(F)F)NS(=O)(=O)c1ccc(Cl)cc1`, the inhibition was 5.25%.

On to `N#Cc1cn(C2CCCCC2)c(=O)[nH]c1=O`, for which the inhibition was 6.75%. Then `CSc1nc(N)nc2nc[nH]c12`, with -1.11%. On to `COc1ccc(-c2ccc(/C=N/NC(=O)CCc3ccc(O)cc3)s2)cc1`, for which the inhibition is -3.06%. Take `O=C(O)c1nccnc1C(=O)O`: the inhibition is 5.09%. Turning to `COc1cccc(NC(=S)NNC(=S)NC2CC3CCC2C3)c1` (stereo unspecified), the inhibition is 5.71%.

Regarding `O=[N+]([O-])c1ccc(C2CC2(Br)Br)cc1` (stereo unspecified), the inhibition is 0.49%. For the compound `FC(F)(F)C1=CC=NCCN1`, the inhibition is 10.1%.

In the case of `CC1CN=C(N(Cc2cccnc2)C(=O)Nc2ccc(Cl)c(Cl)c2)S1` (stereo unspecified), the inhibition was -62.8%. In the case of `O=S(=O)(Oc1cccc(C(F)(F)F)c1)c1cc(S(=O)(=O)c2ccccc2)cs1` it was -3.1%. As to `CCOC(=O)c1c(NC(=S)Nc2ccccc2)sc2c1CCN(C)C2`, the inhibition was -2.27%. For `COCCOc1ccc(NC(=S)N2CCOCC2)cc1`, the inhibition was -0.885%. Regarding `COc1cccc(C(=O)c2sc3nsc(SCc4ccc(F)cc4)c3c2N)c1`, the inhibition is -5.96%. Then `O=C(Nc1ccccc1)O/N=C1/CCCc2occc21`, with -1.78%.

With `CCCc1c(C(=O)Nc2ccc(F)cc2)cnn1-c1ccccc1`, the inhibition was 3.87%.
